CYP2C9 inhib – blocks human cytochrome P450 2C9; P11712; CYP2C9 Supersomes, luciferin-H conversion, luminescence; 96,000 compounds, 20% hits; inhibition, % at 5 µM;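 active = blocking of liver enzyme CYP2C9 beyond about 50% at 5 µM, limit read from the data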
Pyk2 oligo antag – blocks oligomerization of human Pyk2 in cells; Q14289; Q293 cells, Pyk2 FERM NanoBiT luminescence; stronger effect = lower value; z-score (the deposit names both 25 µM and 10 µM); 99,000 compounds, 0.83% hits; AID 1347419;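 active = Z-score of -3 or lower, scaled per plate to the spread of control and sample wells; inactive = z-score above -3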;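 also: negative z-score means lost luminescence so less FERM oligomerization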
CYP2C19 inh – blocks human cytochrome P450 2C19. P33261. CYP2C19 Supersomes, luciferin-H EGE luminescence, 30 min. inhibition, % at 5 µM. 96,000 compounds, 21% hits;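 active = CYP2C19 inhibition above a set limit at 5 µM in the primary screen, cut at about 50% in these data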;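 also: plate controls were negative control wells for no effect and 2.5 mM tranylcypromine positive control for full effect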
CYP2C9 activ – activators of human CYP2C9; P11712; recombinant CYP2C9, luciferin-H conversion, luminescence; stronger effect = higher value; factor 1 = untreated enzyme, 0 = blocked; activation factor at 5 µM; 96,000 compounds, 1.4% hits;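 active = activation factor of 2 or more for CYP2C9 at a 5 µM dose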;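 also: 0 = sulfaphenazole-blocked wells and 1 = vehicle-only wells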
CYP2C19 activ – cytochrome P450 2C19 (human) activation; activation factor at 5 µM; 96,000 tested, under 10 active; P33261; recombinant CYP2C19, luciferin-H EGE luminescence; stronger effect = higher value; 0 = fully inhibited enzyme, 1 = untreated enzyme;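 active = activation factor of at least 2 at 5 µM in the primary screen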;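 also: 0 = wells with 2.5 mM tranylcypromine and 1 = vehicle-only wells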
Cav3 T inh – human Cav3.2 channel inhibition, primary screen. O95180. Cav3.2-expressing cells, Fluo-4 calcium fluorescence FDSS; stronger effect = lower value. B-score at 10 µM. 100,000 compounds, 4% hits. AID 449739;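 active = single-dose well whose peak fluorescence ratio is a statistical outlier from its plate by either plate-standardised score or position-corrected B-score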
Starred values were filed as active, the others as inactive; . = no result given. A selection: hits, their analogues and other compounds. The true share with any hit is near 27%.

SMILES	CYP2C9 inhib	Pyk2 oligo antag	CYP2C19 inh	CYP2C9 activ	CYP2C19 activ	Cav3 T inh
CCOC(=O)c1ccc(Nc2nnc(C(C)(C)C)c(=O)[nH]2)cc1	9	-2.9	-6	0.9	1.1	-1.9
CC(=O)N1CCc2cc(S(=O)(=O)NC(CC(C)C)C(=O)Nc3cc(C(=O)O)ccc3C)ccc21 (stereo not drawn)	-14	0.59	-11	1.1	1.1	.
O=C(c1ccc2c(=O)n3c(nc2c1)CCCCC3)N1CCN(Cc2ccccc2)CC1	73*	0.64	55*	0.3	0.4	2.6
Cc1ccc(S(=O)(=O)/N=C(\CN2CCCCC2)N2CCOCC2)cc1	53*	0.2	64*	0.5	0.4	1.1
COc1ccc(CCNC(=O)c2nnc(Cc3ccc(Cl)cc3)o2)cc1OC	46	.	15	0.5	0.9	-3.6*
c1cncc(-c2nnc3sc(C4CCCCC4)nn23)c1	34	0.89	94*	0.7	0.1	3.2*
CC(NC(=O)c1ccco1)C(c1cccs1)N1CCOCC1 (stereo not drawn)	33	.	64*	0.7	0.4	-0.52
Cn1ncc(Cl)c1C(=O)N/N=C/c1ccccn1	.	0.58	.	.	.	.
Cc1ccc(C(=O)Nc2cccc(N(C)S(C)(=O)=O)c2)cc1S(=O)(=O)Nc1ccccc1	72*	-3.1*	46	0.3	0.5	-1
C=CCNc1oc(COc2ccc(C)cc2)nc1C#N	27	.	65*	0.7	0.3	-0.94
CCOC(=O)CSCC(=O)Nc1cc(C)ccc1C	-11	0.84	4	1.1	1	-0.46
CCCCCN(CCCCC)C(=O)C(CCC(=O)O)NC(=O)c1ccc(Cl)c(Cl)c1 (stereo not drawn)	.	.	.	.	.	-8.5*
CC(=O)N1CCc2cc(S(=O)(=O)CCC(=O)NCc3cccs3)ccc21	-13	1.4	11	1.1	0.9	0.56
Cc1cc(C)cc(OCCCOc2cccc3cccnc23)c1	-42	-0.82	87*	1.4	0.1	.
CCn1c(C)cc(/C=C2\NC(=O)N(CC(=O)Nc3cccc(C)c3)C2=O)c1C	40	0.02	13	0.6	0.9	-0.35
CC1CCN(C(=O)CSc2nnc(Cc3cc(=O)[nH]c(=O)[nH]3)n2-c2ccc(Cl)cc2)CC1	4	.	8	1	0.9	0.17
CCCCCN=Cc1c(C)[nH]n(-c2nc3ccccc3s2)c1=O	73*	-0.25	53*	0.3	0.5	0.49
Cn1c(=O)c2c(ncn2CC(=O)OCc2ccccc2)n(C)c1=O	63*	0.89	2	0.4	1	0.15
Cc1ccc(-c2noc(CSc3nnc(-c4ccncc4)n3-c3ccc(C)cc3)n2)cc1	84*	-1.1	86*	0.2	0.1	-3
Cc1ccc(C(=O)Nc2ccon2)cc1S(=O)(=O)N1CCCCCC1	20	-0.34	88*	0.8	0.1	-0.26
CS(=O)(=O)Nc1ccc(N2CCCCC2)c(Cl)c1	33	0.12	44	0.7	0.6	0.19
Cn1c(NCc2ccco2)nc2ccccc21	-14	0	17	1.1	0.8	0.68
COc1ccc(N=C(C)C2=C(O)COC2=O)cc1	4	0.87	7	1	0.9	0.035
N#Cc1nc(COc2ccc(Cl)cc2)oc1N1CCN(Cc2ccccc2)CC1	53*	1.4	40	0.5	0.6	-2.6
C=CCOC(=O)C1=C[C@H](c2csc3ccccc23)C[C@H](OCc2ccc(CO)cc2)O1	.	.	.	.	.	-0.93
SMILES	CYP2C9 inhib	Pyk2 oligo antag	CYP2C19 inh	CYP2C9 activ	CYP2C19 activ	Cav3 T inh
O=C(CSc1oc(-c2cccs2)nc1S(=O)(=O)c1ccc(F)cc1)NCC1CCCO1 (stereo not drawn)	50	.	64*	0.5	0.4	-0.92
CCOC(=O)c1ccc(CSc2nnc(N)s2)cc1	65*	0.93	70*	0.3	0.3	-0.47
N#Cc1c(N)nc2c(c1-c1ccccc1)CCCC2	-25	0.06	14	1.2	0.9	0.13
C=CCOC(=O)C1=C(C)Nc2nc3ccccc3n2C1c1ccncc1 (stereo not drawn)	58*	-1.9	62*	0.4	0.4	1.3
CCOC(=O)N1CCN(S(=O)(=O)c2cc(Cl)c(OC)cc2Cl)CC1	.	0.1	.	.	.	0.35
COc1ccc(CNCCNC(=O)c2ccco2)c(OC)c1OC	-3	0.89	5	1	1	0.59
Cn1c(CN2CCCC2)nc2cc(NC(=O)c3ccco3)ccc21	-4	0.15	-14	1	1.1	0.68
O=C1CN(C(=O)COC(=O)CCC(=O)c2ccc3c(c2)OCCO3)c2ccccc2N1	-10	2.6	11	1.1	0.9	0.41
CN(CC(=O)NC1CCCCC1)S(=O)(=O)c1ccc(Cl)cc1	4	0.29	6	1	0.9	0.58
Cc1cc(NS(=O)(=O)c2ccc(NC(=O)COc3ccccc3C(C)C)cc2)no1	8	.	-3	0.9	1	-0.66
S=c1[nH]nc(-c2ccc(Br)o2)n1Cc1ccccc1	60*	1.6	61*	0.4	0.4	-3.9
O=C(CSc1nnc(-c2cnccn2)n1Cc1ccco1)c1ccc2ccccc2c1	54*	-0.1	4	0.5	1	.
COc1cc(C2NC(=O)NC(C)=C2C(=O)OCc2ccc(C)cc2)cc(OC)c1O (stereo not drawn)	23	-0.1	38	0.8	0.6	-0.59
O=C(NCc1ccccc1)C1CCCN(S(=O)(=O)c2cccnc2)C1 (stereo not drawn)	13	0.46	19	0.9	0.8	0.25
O=C(CCCCCN1C(=O)c2ccccc2C1=O)NCc1ccco1	60*	-0.39	22	0.4	0.8	.
Cc1cccc(-n2ncc3c(N4CCC5(CC4)OCCO5)ncnc32)c1	.	.	.	.	.	0.69
CCN(CC)S(=O)(=O)c1ccc(-n2cnnn2)c(C)c1	4	1.6	36	1	0.6	0.066
COc1ccc(NC(=O)CN(c2cc(C)cc(C)c2)S(=O)(=O)c2c(C)n[nH]c2C)cc1	69*	.	14	0.3	0.9	-0.46
Cc1ccc(NC(=O)CCSc2nnc3ccccn23)cc1	12	0.41	55*	0.9	0.5	0.42
O=C(c1ccco1)N1CCN(c2nc3ccccc3c(=O)n2-c2ccccc2)CC1	67*	-0.57	30	0.3	0.7	-0.22
O=C(CSc1nccn1-c1ncc(C(F)(F)F)cc1Cl)c1ccc(Br)cc1	62*	0.94	93*	0.4	0.1	-1.6
Cc1ccc(/C=C(/C#N)c2nc(CCN3C(=O)c4ccccc4C3=O)cs2)cc1	51*	-3.2*	53*	0.5	0.5	-0.086
Cc1csc(SCC(=O)c2ccc(S(=O)(=O)N3CCOCC3)cc2)n1	40	0.86	48	0.6	0.5	0.47
O=C(Cn1c(=O)n(Cc2ccc3c(c2)OCO3)c(=O)c2ccccc21)N1CCCc2ccccc21	.	-0.83	.	.	.	-7.1*

Source: PubChem (several laboratories)
